In the library only some 7.9% were active in any assay of this set; here they are far more common.
FMDV antiviral = blocks foot and mouth disease virus. FMDV antiviral cell-based qHTS. Potency, µM (highest dose often 57.9 µM), for the others: top-dose activity change, negative = inhibition, usual class: inhibitors. 410,000 compounds, 1.2% hits. AID 1159524; calls by dose curve; tested in HEK293T cells; also: read-out not given here; potency is read from the fitted curve at half-maximal effect; nearly all actives have a fitted effect of over 45% in size
HCMV antiviral = human cytomegalovirus inhibition; HFF cells, HCMV-luciferase reporter, 72 h; hits give low values; activity change, negative = inhibition, % at 57.5 µM; 410,000 compounds, 4.5% hits; AID 1259415; in the data active = activity change below about -60%; inconclusive = no clear call, values can overlap the other calls; inactive = above about -39%
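Two-dose cell screen: HFF monolayers treated with compounds and infected with luciferase-expressing HCMV at 1 PFU/cell, 72 h at 37C, then lysed for luciferase measurement.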
HCV inh = inhibitors of hepatitis C virus infection; Huh7.5.1 HCVcc-Cre infection, luciferase reporter, 44 h; Potency, µM (doses to about 41.8 µM), inactives show at the highest dose activity change, negative = inhibition, actives largely listed as inhibitors; 340,000 compounds, 3.4% hits; AID 651820; active = well fitted inhibition curve with a large enough effect; inconclusive = small, poorly fitted or top-dose-only effect, or another doubt; inactive = no such curve, though single readings can be large or run the other way; also: potency is read from the fitted curve at half-maximal effect
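Compounds are dispensed onto cells plated 4 h earlier at 1,000 per well, with HCVcc-Cre virus (about 0.5 moi) added next. Following 44 h of culture, luminescent signal is measured for 15 sec after 15 min with substrate at room temperature.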
Lassa entry inh = Lassa virus entry inhibition; Lassa virus pseudotype entry inhibition, cell reporter; Potency, µM (highest dose often 37.9 µM), for the others: at the highest dose activity change, negative = inhibition, actives largely listed as inhibitors; 300,000 compounds, 1.2% hits; AID 540256; calls by dose curve; tested in HEK293 cells; also: potency is read from the fitted curve at half-maximal effect; nearly all actives have a fitted effect of over 50% in size
MARV entry inh = inhibitors of Marburg virus binding or cell entry; Marburg virus pseudotyped entry inhibition, cell reporter; Potency, µM (series often up to 37.8 µM), inactives show at the highest dose activity change, negative = inhibition, hits mostly inhibitors; 300,000 compounds, 1.8% hits; calls by dose curve; tested in HEK293 cells; also: potency is read from the fitted curve at half-maximal effect
Numbers without * were called inactive; u = inconclusive; x = not tested or not shown; + = active, no number; ! = a repeat was not active; [ ] = another dose, or the depositor's remark. % is scaled to controls: 0 for no effect and ±100 for the full control effect.

SMILES	FMDV antiviral	HCMV antiviral	HCV inh	Lassa entry inh	MARV entry inh
O=C(Nc1ccc(Cl)cc1)Nc1nnc(SCc2ccc(Cl)cc2)s1	u	-17.8	12.9%	x	x
CC(C)(C)n1nnnc1C(c1ccccc1)N1CCN(c2ncc(C(F)(F)F)cc2Cl)CC1 (stereo not given)	u	-77.5*	x	x	x
O=C(O)/C=C\C(=O)Nc1cccc(NC(=O)c2ccccc2)c1	-6.3%	-28.6	3.8%	6.7%[46.1 µM]	1.0%[46.1 µM]
COc1ccc(OCC(=O)Nc2ccc(-c3nc4cc(C)cc(C)c4o3)cc2)cc1	39.1%	46.1	x	23.4%[46.1 µM]	x
O=C(NCCc1csc(-c2ccc(F)cc2)n1)c1ccco1	-29.5%	-9.5	x	-17.3%[46.1 µM]	x
COc1cccc(CNC(=O)c2ccc3nc(CCc4ccccc4)oc3c2)c1OC	1.2%	43.8	x	-12.4%[46.1 µM]	x
CCCN1C(=O)C(Cc2nc3ccccc3c(=O)n2-c2cccc(C)c2)c2ccccc21 (stereo not given)	11.8%	-18.1	x	-9.2%[46.1 µM]	-23.2%[46.1 µM]
COc1cccc(N2CCN(CC(=O)NC3=Nc4ccccc4N=C(C)C3c3ccccc3)CC2)c1 (stereo not given)	-24.8%	1.2	u	u	u
O=C(Nc1ccc(F)c(Cl)c1)Nc1csc2ccccc12	10.3%	-98.4*	u	u	u
N#CC(c1cccc(Cl)c1)c1ccc2c(C(F)(F)F)cc(C(F)(F)F)nc2n1 (stereo not given)	5.01µM*	-103.7*	2.82µM*	2.24µM*	u
O=C(Nc1cccc(Cl)c1)Nc1nnc(CSCCOc2ccc(Cl)cc2)s1	u	-72.0*	2.51µM*	u	u
CSc1nc(N)nc(SCC(=O)C23CC4CC(CC(C4)C2)C3)c1C#N	u	-32.7	10µM*	-5.8%	20.6µM*
O=C(C=Cc1ccccc1)NCCNC(=O)C=Cc1ccccc1	-5.5%	-68.9*	19.3%	18.6%[46.1 µM]	u
Cc1noc(C)c1NC(=O)N(C)C[C@H]1Oc2c(NC(=O)C3CCCCC3)cccc2C(=O)N([C@H](C)CO)C[C@@H]1C	37.8%	-2.7	3.98µM*	x	x
Cc1ccc(C)c(Sc2ccc(NC(=O)CCl)cc2)c1	20µM*	8.4	u	u	u
CCOC(=O)C1(CC2CCCCO2)CCN(C(=O)Nc2ccccc2CC)CC1 (stereo not given)	-17.6%	-64.6*	9.4%	x	x
Cc1cc(C)c2nc(NC(=O)c3cc(C)on3)sc2c1	1.1%	u	-46.2%	9.3%	-0.1%
O=c1c2ccccc2[nH]c(=S)n1Cc1ccccc1	23.0%	-12.8	-3.7%	-1.3%[46.1 µM]	21.4%[46.1 µM]
COc1ccc(S(=O)(=O)N(Cc2ccccc2)Cc2nc3ccccc3c(=O)[nH]2)cc1	-6.9%	-99.8*	u	u	-11.0%
CSc1ccc(CCNC(=O)CN2C(=O)c3cccnc3Oc3ccc(C)cc32)cc1	u	+!	u	u	-8.9%[46.1 µM]
O=c1c2cn[nH]c2nc(SCc2ccc3c(c2)OCCO3)n1-c1ccccc1	25.1µM*	-36.7	u	u	u
O=C(Nn1c(Cc2ccccc2)nc2ccccc2c1=O)c1c(O)c2cccc3c2n(c1=O)CCC3	-28.2%	-65.8*	-10.2%	x	x
O=C(C1CC1)N1CCc2cc(S(=O)(=O)N3CCCc4ccccc43)ccc21	0.0%	-68.4*	-6.1%	u	-7.7%[46.1 µM]
Cc1cc(N)c2ccccc2[n+]1CCCCCCCCCC[n+]1c(C)cc(N)c2ccccc21	u	x	x	u	10µM*
Cc1ccccc1CNC(=O)c1cnc2sc(N3CCC(C)CC3)nn2c1=O	0.0%	4.0	x	u	x
SMILES	FMDV antiviral	HCMV antiviral	HCV inh	Lassa entry inh	MARV entry inh
COc1ccc(OC)c(N2C(=O)CC(Cc3ccc(Cl)cc3)C2=O)c1 (stereo not given)	u	-4.6	-0.4%	-26.1%	13.4%
COc1ccc2cc(CNCc3ccccc3C(F)(F)F)c(N3CCCC(CO)C3)nc2c1 (stereo not given)	10.6%	x	x	x	x
COc1cc(/C=C2/SC(=O)NC2=O)ccc1Oc1ccc([N+](=O)[O-])cc1[N+](=O)[O-]	u	-35.2	-7.4%	x	0.8%
CCC1OC23CCCCC2C(C#N)(C(=N)O3)C1(C#N)C#N (stereo not given)	14.1µM*	u	-11.7%	19.8%	1.4%
O=S(=O)(c1ccccc1)c1nc(-c2cccs2)oc1N1CCCCC1	21.5%	25.7	x	24.9%[46.1 µM]	-19.7%[46.1 µM]
COc1ccc(C2=Nc3ccccc3C2(O)CCN2C(=O)c3ccccc3C2=O)cc1 (stereo not given)	11.0%	18.6	0.891µM*	x	-1.1%
Cc1ccc(-c2cn3c(n2)sc2cc(C(=O)NCc4cccs4)ccc23)cc1	12.8%	x	x	-11.5%[46.1 µM]	x
O=C(Nc1ccc(OC(F)(F)F)cc1)N1CCc2nc(NCc3cccc(Oc4ccccc4)c3)ncc2C1	-30.2%	-92.2*	x	x	x
O=C(C[n+]1cccc2ccccc21)c1ccc(NC(=O)c2ccccc2)cc1	-22.9%	-83.3*	-12.6%	x	x
COC(=O)c1cccc(NC(=O)NC(=O)c2ccccc2Cl)c1	-11.6%	-21.6	-9.1%	u	u
Cc1onc(-c2ccccc2Cl)c1C(=O)Oc1ccccc1F	-15.6%	-11.7	x	-2.9%[46.1 µM]	x
COc1nc(NC(=O)c2ccc(F)cc2)nc(OC)c1-c1ccccc1	-18.5%	-64.2*	u	x	u
O=C(/C=C1\NC2(CCCC2)Cc2ccccc21)C(=O)N/N=C/c1ccccc1O	4.4%	-71.0*	u	14.6µM*	11.2µM*
O=S1(=O)C=CCN1CCc1ccccc1	x	x	x	1.4%[46.1 µM]	x
COc1ccc(S(=O)(=O)N2CCOCC2)cc1NC(=O)CSc1ccccc1	16.7%	-23.1	x	-0.3%	-15.1%
CCOC(=O)N1CCN(C(=S)NC(=O)c2c(-c3c(Cl)cccc3Cl)noc2C)CC1	-12.3%	-68.8*	11.7%	u	u
COc1ccc(CCN2C(=O)CS/C2=N/NC(=O)c2ccccc2F)cc1OC	-31.6%	5.5	9.6%	0.2%	-7.3%
Cc1ccc(C)c(CN2CCC3(CCC(CNC(=O)c4ccnn4C)O3)CC2)c1 (stereo not given)	2.1%	x	x	x	x
COc1ccc(/C=C2\CN(Cc3ccccc3)C/C(=C\c3ccc(OC)cc3)C2=O)cc1	u	-33.2	0.2%	7.94µM*	u
CCCCNc1oc(-c2cccs2)nc1S(=O)(=O)c1ccccc1	20.6%	u	10µM*	u	u
CC(C)NC(=O)[C@H](CSCc1ccccc1)N1Cc2ccccc2C1=O	-10.8%	4.6	15.9%	0.1%	2.6%
CN1/C(=C\C(=O)COC(=O)CN2C(=O)C3CC=CCC3C2=O)C(C)(C)c2ccccc21 (stereo not given)	u	3.2	-22.4%	u	-1.2%
O=C(c1cc2sccc2n1Cc1ccc(F)cc1)N1CCN(c2nc3ccccc3s2)CC1	u	u	3.16µM*	-35.0%	3.55µM*
O=C(NC1CCCCC1)c1ccc(S(=O)(=O)NCc2cccnc2)cc1	-15.9%	-60.8*	-22.5%	u	-18.8%
COCCN1CCC(CNCc2cn(-c3cc(C)ccc3C)nc2-c2ccccc2)C1 (stereo not given)	-5.7%	-60.0*	7.94µM*	x	x
SMILES	FMDV antiviral	HCMV antiviral	HCV inh	Lassa entry inh	MARV entry inh
COc1cc2cc(C(c3nnnn3C3CCCC3)N3CCCCC3)c(=O)[nH]c2cc1OC (stereo not given)	12.8%	12.7	-4.3%	u	-9.3%
CCOc1ccc(NC(=O)CC2C(=O)N(c3ccc(F)cc3)C(=O)N2Cc2ccc(OC)c(OC)c2)cc1 (stereo not given)	-9.3%	10.1	x	-13.3%[46.1 µM]	-22.9%[46.1 µM]
COc1ccc2[nH]c(=O)c(C(c3nnnn3C3CCCC3)N(C)C3CCCCC3)cc2c1 (stereo not given)	32.6%	-20.5	-12.1%	1.6%	5.17µM*
COc1ccccc1CNC(=O)C(=O)NCC(c1cccnc1)N1CCN(c2ccccc2)CC1 (stereo not given)	0.0%	-16.9	x	-20.9%[46.1 µM]	x
Fc1ccccc1Nc1nc(NCc2ccco2)nc(N2CCOCC2)n1	-20.1%	16.4	35.5µM*	0.0%	u
CCCCN(CCCC)CC(O)Cn1cc(/C=C/C(=O)c2ccccc2)c2ccccc21 (stereo not given)	-15.2%	-105.9*	x	u	u

Source: PubChem
